Measurements from PubChem BioAssay (NCATS).
Records with an inconclusive call do not appear. Active and inactive are the calls of the source. Unless noted, calls come from the whole dose curve.

Key:
[1] = qHTS assay for small molecule agonists of retinoid X receptor alpha signaling (AID 588544); conditions: HEK293T RXRa-UAS-bla, beta-lactamase reporter, 18 h; 530 nm emission;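 for activation: 0% = DMSO basal wells and 100% = reference agonist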
[2] = target: Retinoic acid receptor RXR-alpha (Homo sapiens) (UniProt P19793); experiment: as above; conditions: HEK293T RXRa-UAS-bla, beta-lactamase reporter, 18 h; series mostly up to 76.7 µM
[3] = qHTS assay for small molecule antagonists of retinoid X receptor alpha signaling (AID 588546; active = well fitted inhibition curve with a large enough effect in the signal ratio, with a control signal flat, not every such curve was filed as active; the % refers to the signal ratio;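 note: cells stimulated with 9-cis-retinoic acid as agonist; % is set by controls: 0 for no effect and ±100 for the full control effect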); conditions: HEK293T RXRa-UAS-bla, beta-lactamase ratio, antagonist mode; measured here: W530 green channel, cytotoxicity proxy
Procedure, shortened: (§1)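 Beta-lactamase reporter inhibition, read as CCF4 fluorescence ratio (ex 405, em 460/530 nm) after 2 h at RT. HEK293T UAS-bla cells, 2500/well, were stimulated with 9-cis-RA at 500 or 100 nM final alongside test compound for 18 h at 37 C.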

[4] = target: Retinoic acid receptor RXR-alpha (Homo sapiens) (UniProt P19793); experiment: as above; conditions: HEK293T RXRa-UAS-bla, beta-lactamase ratio, antagonist mode
Procedure, shortened: as §1

[5] = target: Thyroid hormone receptor beta (Homo sapiens) (UniProt P10828); experiment: qHTS assay for small molecule antagonists of thyroid hormone receptor beta signaling (AID 588547; active = well fitted inhibition curve with a large enough effect in the signal ratio, with a control signal flat, not every such curve was filed as active; the % refers to the signal ratio;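 note: cells stimulated with 0.4 nM T3 agonist during compound exposure; % is set by controls: 0 for no effect and ±100 for the full control effect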); conditions: TR-UAS-bla HEK293, beta-lactamase ratio, antagonist mode, 18 h
Procedure, shortened: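 TR-UAS-bla GripTite HEK293 cells in 2% charcoal/dextran FBS medium; compounds 0.59 nM to 92 uM with T3 at 0.4nM final, 18 h at 37 C. Beta-lactamase read by CCF4 fluorescence (460/530 nm); Hill fits gave IC50 and efficacy.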

[6] = target: Voltage-gated inwardly rectifying potassium channel KCNH2 (Homo sapiens) (UniProt Q12809); experiment: qHTS Assay for Small Molecule Inhibitors of the Human hERG Channel Activity (AID 588834; active = well fitted inhibition curve with a large enough effect;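 note: top concentration of the series differs between compounds; % is set by controls: 0 for no effect and ±100 for the full control effect; lower thallium flux fluorescence means stronger hERG block; nearly all actives have a fitted effect of over 50% in size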); conditions: U2OS BacMam hERG, FluxOR thallium flux fluorescence; series mostly up to 92.2 µM
Procedure, shortened: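 Thallium serves as surrogate for K+ influx through BacMam-delivered hERG in U2OS cells. Compounds are added for about 10 minutes after dye loading; stimulation buffer then starts flux, monitored kinetically on FDSS.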

[7] = qHTS assay for small molecule agonists of the antioxidant response element (ARE) signaling pathway (AID 651741; active = well fitted activation curve with a large enough effect in the signal ratio; the % refers to the signal ratio; note: potency is the fitted concentration of half-maximal effect; for activation: % of control where 0% means no effect); conditions: HepG2 ARE-bla reporter, beta-lactamase FRET ratio, 16 h; series mostly up to 96 µM
Procedure, shortened: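 Stably integrated ARE-beta-lactamase reporter HepG2 cells; 16 h compound incubation, 37 C; LiveBLAzer FRET substrate 2 h at room temperature; fluorescence intensity.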

[8] = qHTS assay for small molecule activators of the nuclear factor-kappa B (NF-kB) signaling pathway (AID 651749; active = well fitted activation curve with a large enough effect in the signal ratio; the % refers to the signal ratio; note: % of control where 0% means no effect); conditions: NF-kB-bla ME-180 cells, beta-lactamase FRET ratio, 16 h; stronger effect = higher value
Procedure, shortened: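 In this qHTS format, compounds acting as activators increase NF-kB-driven beta-lactamase in ME-180 cells, measured as disrupted FRET after 16 hr exposure at 37C and 5% CO2.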

[9] = target: Thyroid hormone receptor beta (Homo sapiens) (UniProt P10828); experiment: qHTS assay for small molecule agonists of thyroid hormone receptor beta signaling (AID 588545); conditions: TR-UAS-bla GripTite HEK 293, beta-lactamase ratio, agonist mode, 18 h, percent of T3 response, DMSO as zero; series mostly up to 76.7 µM
Procedure, shortened: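 Agonist-mode beta-lactamase reporter assay, HEK 293 cells, 2% charcoal/dextran FBS; cells plated 4 hrs, compound 18 hrs at 37 C, CCF4 2 hrs RT. Normalized to 10 nM T3 (100%) and DMSO (0%); Hill fit gives EC50, efficacy.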

[10] = qHTS assay for small molecule activators of the p53 signaling pathway (AID 651743; active = well fitted activation curve with a large enough effect in the signal ratio, not every such curve was filed as active; the % refers to the signal ratio; note: % of control where 0% means no effect); conditions: HCT-116 p53RE-bla, beta-lactamase FRET ratio, 16 h; stronger effect = higher value
Procedure, shortened: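 Following 16 hours of compound exposure at 37 C, HCT-116 cells bearing the p53RE-bla reporter were loaded with LiveBLAzer B/G FRET substrate for 2 hours at room temperature and fluorescence intensity was recorded.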

Chain of Voltage-gated inwardly rectifying potassium channel KCNH2 (Homo sapiens) (Q12809 whole entry, looked up): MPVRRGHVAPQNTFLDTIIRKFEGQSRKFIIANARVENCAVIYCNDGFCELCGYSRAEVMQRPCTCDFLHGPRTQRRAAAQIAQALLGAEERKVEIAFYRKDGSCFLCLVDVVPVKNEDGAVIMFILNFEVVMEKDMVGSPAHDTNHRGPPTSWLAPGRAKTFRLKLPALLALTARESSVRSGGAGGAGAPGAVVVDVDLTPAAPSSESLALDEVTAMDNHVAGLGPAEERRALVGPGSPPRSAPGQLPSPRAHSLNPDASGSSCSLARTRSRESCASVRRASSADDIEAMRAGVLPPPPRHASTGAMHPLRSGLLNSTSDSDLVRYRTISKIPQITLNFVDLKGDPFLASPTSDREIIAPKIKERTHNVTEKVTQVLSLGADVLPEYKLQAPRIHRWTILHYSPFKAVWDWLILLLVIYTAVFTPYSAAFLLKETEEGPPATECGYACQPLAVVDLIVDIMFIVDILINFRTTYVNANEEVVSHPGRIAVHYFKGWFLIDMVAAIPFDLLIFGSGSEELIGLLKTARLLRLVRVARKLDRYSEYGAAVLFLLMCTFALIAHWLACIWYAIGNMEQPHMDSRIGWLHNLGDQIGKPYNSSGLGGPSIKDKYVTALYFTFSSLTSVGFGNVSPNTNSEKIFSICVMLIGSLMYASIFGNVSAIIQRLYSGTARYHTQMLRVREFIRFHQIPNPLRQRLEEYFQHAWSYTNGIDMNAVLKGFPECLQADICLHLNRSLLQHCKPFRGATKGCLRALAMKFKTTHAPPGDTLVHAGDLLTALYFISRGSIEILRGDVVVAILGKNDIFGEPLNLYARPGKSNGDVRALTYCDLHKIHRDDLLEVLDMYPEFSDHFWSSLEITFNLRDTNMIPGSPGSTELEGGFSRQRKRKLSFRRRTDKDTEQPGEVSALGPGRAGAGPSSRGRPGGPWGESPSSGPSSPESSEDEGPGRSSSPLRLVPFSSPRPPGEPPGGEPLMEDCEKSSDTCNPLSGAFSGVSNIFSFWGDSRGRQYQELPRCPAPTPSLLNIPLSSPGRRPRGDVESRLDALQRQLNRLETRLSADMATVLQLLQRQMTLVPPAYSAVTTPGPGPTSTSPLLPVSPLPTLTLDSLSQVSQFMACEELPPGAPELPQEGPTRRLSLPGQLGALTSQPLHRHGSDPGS
Chain of Thyroid hormone receptor beta (Homo sapiens) (P10828 whole entry, looked up): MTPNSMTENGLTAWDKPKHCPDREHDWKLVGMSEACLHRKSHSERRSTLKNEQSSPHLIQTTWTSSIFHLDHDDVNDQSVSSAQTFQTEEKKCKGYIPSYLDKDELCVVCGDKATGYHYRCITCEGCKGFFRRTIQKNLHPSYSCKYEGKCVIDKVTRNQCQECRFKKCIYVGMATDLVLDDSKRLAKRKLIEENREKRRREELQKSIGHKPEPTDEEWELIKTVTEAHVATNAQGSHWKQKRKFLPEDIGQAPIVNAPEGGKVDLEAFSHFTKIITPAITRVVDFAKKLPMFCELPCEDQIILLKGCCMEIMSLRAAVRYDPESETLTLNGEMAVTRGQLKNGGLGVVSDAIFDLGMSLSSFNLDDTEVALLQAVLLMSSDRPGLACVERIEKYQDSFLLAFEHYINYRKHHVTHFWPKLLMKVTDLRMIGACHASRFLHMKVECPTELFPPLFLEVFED
Chain of Retinoic acid receptor RXR-alpha (Homo sapiens) (P19793 whole entry, looked up): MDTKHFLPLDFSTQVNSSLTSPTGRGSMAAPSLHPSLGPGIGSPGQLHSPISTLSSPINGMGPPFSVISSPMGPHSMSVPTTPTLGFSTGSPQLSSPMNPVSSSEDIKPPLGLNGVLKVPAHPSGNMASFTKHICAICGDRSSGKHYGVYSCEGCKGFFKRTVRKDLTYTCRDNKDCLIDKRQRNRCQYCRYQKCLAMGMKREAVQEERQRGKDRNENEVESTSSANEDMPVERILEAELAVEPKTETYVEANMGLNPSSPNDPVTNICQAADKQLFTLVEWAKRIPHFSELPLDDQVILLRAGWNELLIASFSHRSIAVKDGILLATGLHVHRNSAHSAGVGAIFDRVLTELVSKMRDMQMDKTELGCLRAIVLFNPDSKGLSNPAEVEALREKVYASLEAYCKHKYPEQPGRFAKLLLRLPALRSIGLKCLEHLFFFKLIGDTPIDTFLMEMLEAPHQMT

Row | SMILES | max response [1] | outcome [2] | max response [3] | max response [4] | activity change % (negative = inhibition) [5] | Potency [6] | Potency [7] | activation [8] | outcome [9] | activation [10]
1 | CC(=O)c1ccccc1[N+](=O)[O-] | -16.2% | inactive | 5.46% | 5.8% (inactive) | 19.8% (inactive) | inactive | inactive |  |  | 
2 | CCCC=O | -4.54% | inactive | 6.82% | 14.7% (inactive) | -7% (inactive) | inactive |  | -4.7% (inactive) |  | 
3 | CCCOCC(C)O (stereo unspecified) | -2.42% | inactive | -6.13% | 0.524% (inactive) |  | inactive |  |  |  | 
4 | Oc1cccc(Nc2ccccc2)c1 | -0.0784% | inactive |  |  |  | inactive | 42.2 µM (active) | 0.49% (inactive) | inactive | 
5 | CCCCCCCCCCCCOCC1CO1 (stereo unspecified) | 6.34% | inactive |  |  | -4.18% (inactive) | inactive |  | -0.615% (inactive) | inactive | 
6 | Nc1ccccc1[N+](=O)[O-] | -4.62% | inactive | 1.56% | -0.391% (inactive) | -6.45% (inactive) | inactive | inactive |  |  | -3.02% (inactive)
7 | CC(O)CC(C)O (stereo unspecified) | -6.63% | inactive | 14.5% | 3.51% (inactive) | -2.07% (inactive) | inactive |  | -0.133% (inactive) |  | 
8 | Cc1ccc(C)c([N+](=O)[O-])c1 | -15.2% | inactive |  |  | 0.688% (inactive) | inactive |  | 0.199% (inactive) | inactive | 
9 | c1ccc2[nH]cnc2c1 | -10.3% | inactive |  |  | 2.62% (inactive) | inactive |  | 1.42% (inactive) | inactive | 0.533% (inactive)
10 | CC/C(C)=N/O | -14.2% | inactive |  |  | 13.4% (inactive) | inactive |  |  | inactive | -0.712% (inactive)
11 | CCOC(=O)C(C)C(C)=O (stereo unspecified) | -14.3% | inactive |  |  |  | inactive |  |  | inactive | 
12 | CCCCCCO | -18.4% | inactive | -3.18% | -1.79% (inactive) | 4.77% (inactive) | inactive |  | -0.278% (inactive) |  | -2.65% (inactive)
13 | C/C=C1\CC2C=CC1C2 (stereo unspecified) | -9.1% | inactive | -2.6% | 6.71% (inactive) | 2.19% (inactive) | inactive | inactive | -0.076% (inactive) |  | 
14 | CCCCCCCN | -16.2% | inactive | 3.38% |  |  | inactive |  |  | inactive | -0.0412% (inactive)
15 | CCCCCCCCC | -5.14% | inactive | -11.2% | 0.715% (inactive) | 13.2% (inactive) | inactive | inactive | 0.37% (inactive) |  | -1.85% (inactive)
16 | CNC(=O)c1ccccc1 | -5.28% | inactive | -1.2% | 15.4% (inactive) | -4.06% (inactive) | inactive | inactive | -1.22% (inactive) |  | 1.09% (inactive)
17 | CCOc1ccc(NC(C)=O)cc1N | 3.78% | inactive |  |  | 2.46% (inactive) | inactive | inactive | -1.6% (inactive) | inactive | -6.53% (inactive)
18 | COc1cccc(N)c1 | 15.1% | inactive |  |  |  | inactive |  |  | inactive | 
